Laboratory results reported in ChEMBL document CHEMBL1157539, “Thousands of chemical starting points for antimalarial lead identification” (Nature, 2010).

Columns and labels:
Format in all cases: functional
Plasmodium falciparum [1] = test: GSK_TCMDC: Inhibition of Plasmodium falciparum 3D7 in whole red blood cells, using parasite LDH activity as an index of growth. Test compounds present at 2uM
Plasmodium falciparum [2] = test: GSK_TCMDC: Inhibition of Plasmodium falciparum Dd2 in whole red blood cells, using parasite LDH activity as an index of growth. Test compounds present at 2uM
HepG2 = test: GSK_TCMDC: Percent inhibition of human HepG2 cell line. Test compounds present at 10uM.

Compound	Inhibition (Plasmodium falciparum [1]) [%]	Inhibition (Plasmodium falciparum [2]) [%]	Inhibition (HepG2) [%]
CC(=O)CCc1ccc(OCCN(Cc2ccccc2C(F)(F)F)c2ccc(C#N)c(C(F)(F)F)c2)cc1	100	87	14
COc1c(C2CCN(CCCCNC(=O)c3cc(-c4ccc(C#N)cc4)n[nH]3)CC2)ccc2c1CCCC2	86	15	36
O=c1cc(NCCCNCc2cccc(OC(F)(F)F)c2)[nH]c2ccccc12	97	72	0
Cc1cc(-c2cc3nc4c(c(O)n3n2)CCCC4)c(C)o1	94	82	4
COc1ccc(-c2cnc3[nH]cc(-c4ccncc4)c3c2)cc1OC	98	97	52
CCN(CC)CCNC(=O)c1ccc(NC(=O)c2cc(-c3ccncc3)nc3ccccc23)cc1	97	2	1
Cc1ccc(F)cc1S(=O)(=O)Nc1ccc(CCN2CCC(N3CCCCC3)CC2)cc1	99	15	25
CCCNCc1ccc(-c2ccc(CN(CCOC)C(=O)Cc3cccnc3)cc2)nc1.O=C(O)C(F)(F)F	92	13	10
Cc1cc(N2Cc3ccccc3C2)nc(Nc2ccc(S(=O)(=O)N3CCOCC3)cc2)n1.Cl	100	85	13
O=C(O)C(=O)O.Oc1ccccc1CN1CCN(C(c2ccccc2)c2ccccc2)CC1	98	90	0
COc1ccc(-c2csc3nc(C)nc(Cl)c23)cc1OC	97	95	0
Nc1nc(N)c2c(ccc3c2ccn3CCCF)n1	94	0	61
Cl.Oc1cc(Nc2ccnc3ccc(I)cc23)c(F)cc1Cl	95	13	20
CC(C)(C)NC(=O)c1ccc(Oc2ccc(OC(F)(F)F)cc2)c(NC(=O)C(C)(C)C)c1	89	2	0
Cl.Nc1ccc(-c2cc(Cl)cc(Cl)c2)cc1-c1cc2ccccc2[nH]1	100	97	0
CCn1cc(C(=O)O)c(=O)c2cc(F)c(N3CCN(S(=O)(=O)c4ccc(N)cc4)CC3)cc21	90	79	0
Cc1cccc2nc(-c3cccc(-c4ccc(NC(=O)c5ccoc5)cc4)c3)[nH]c12	99	56	65
Cc1cccc2nc(-c3cccc(-c4cccc(NC(=O)Nc5ccc(F)c(F)c5F)c4)c3)[nH]c12	100	99	32
CCN(CC)CCOc1ccc(C(O)(C#CC(O)(c2ccccc2)c2ccc(OCCN(CC)CC)cc2)c2ccccc2)cc1 (configuration not stated)	99	99	81
CCNc1cc(C(=O)N[C@@H](Cc2ccccc2)[C@H](O)CNCCC(C)(C)C)c(F)c(N2CCCCS2(=O)=O)c1.O=CO	98	93	2
COc1ccc(C(=O)NCCCCN2CCC(c3ccc4c(c3OC)CCCC4)CC2)cc1-c1ccc(C(F)(F)F)cc1	100	56	67
CC1CCCCN1CCCNC(=O)c1cccc(-c2cc3cc(Cl)c(Cl)cc3[nH]2)c1.O=C(O)C(F)(F)F (configuration not stated)	94	7	22
Cc1cccc(Oc2cccc3[nH]nc(N)c23)c1	85	0	6
CC(C)(C)c1ccc(NC(=O)c2ccc(CN3CCCN(Cc4cccc(F)c4)CC3)cc2)cc1.O=C(O)C(F)(F)F	90	8	51
CC(=NNC(=N)N)c1ccc2ccc3ccccc3c2c1.Cl	97	23	14
Cc1oc(-c2ccc(Cl)cc2)cc1C(=O)NCCC1CCN(CCCCCNC(=O)/C=C/c2ccc(Cl)c(Cl)c2)CC1	100	88	100
CN1CCC(C(=O)Nc2cccc(-c3ccc(-c4nc5cc(F)ccc5[nH]4)cc3)c2)CC1	100	51	12
COc1cc(NC(=O)N2CCc3ccc(OCCC4CCCN4C)cc32)cc(C(F)(F)F)c1.O=C(O)C(F)(F)F (configuration not stated)	100	42	5
Cc1ccnc(NC(c2ccc(Cl)c([N+](=O)[O-])c2)c2ccc3cccnc3c2O)c1 (configuration not stated)	89	57	47
